These results are taken from PubChem BioAssay AID1851 (National Center for Advancing Translational Sciences (NCATS), 2009).

Out of some 16,000 compounds screened, about 5,100 (32%) were called active. Another 25% or so got no clear call; they are omitted. Calls follow the shape of the dose curve; as a rule, active = well fitted curve in the direction sought with a large enough effect; inconclusive = small, poorly fitted or top-dose-only effect, or effect the other way; inactive = no such curve, though single readings can be large or run the other way. Some of the results follow.

Broadly, the AC50 is the concentration giving half of the maximal activity seen.
% is scaled to controls: 0 for no effect and ±100 for the full control effect.

In this assay the target is Cytochrome P450 3A4 (Homo sapiens) (UniProt P08684). Description: Cytochrome panel assay with activity outcomes. To be noted: recombinant CYP, pro-luciferin dealkylation, luminescence, p450-cyp3a4; series mostly up to 57.1 µM; activity, negative = inhibition: at the top concentration.
Cytochrome P450 3A4 (Homo sapiens), sequence (P08684 whole entry, looked up): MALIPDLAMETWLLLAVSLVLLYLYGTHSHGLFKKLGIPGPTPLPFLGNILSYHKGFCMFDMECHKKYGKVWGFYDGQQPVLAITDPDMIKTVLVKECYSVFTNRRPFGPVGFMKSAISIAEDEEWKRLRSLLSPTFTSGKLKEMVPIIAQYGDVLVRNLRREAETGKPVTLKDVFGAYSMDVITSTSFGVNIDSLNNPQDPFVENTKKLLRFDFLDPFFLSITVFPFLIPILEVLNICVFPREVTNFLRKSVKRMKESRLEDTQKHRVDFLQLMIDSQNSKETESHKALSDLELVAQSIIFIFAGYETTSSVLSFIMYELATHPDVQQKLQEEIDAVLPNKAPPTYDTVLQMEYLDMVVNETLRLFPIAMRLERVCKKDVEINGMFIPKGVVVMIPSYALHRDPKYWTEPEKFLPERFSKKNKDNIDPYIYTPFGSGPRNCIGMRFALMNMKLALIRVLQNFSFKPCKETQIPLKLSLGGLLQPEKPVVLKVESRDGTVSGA
For the compound `O=C(CSc1nc2ccccc2s1)c1sc2sc3ccccc3[n+]2c1O`, the activity, negative = inhibition was -12.2% [at 11.4 µM] (inactive). Consider `Clc1ccc(CSc2nnc(-c3sccc3-n3cccc3)o2)cc1`, for which the AC50 is 6.31 µM (active).

Regarding `COc1ccc(C(=O)Nc2cc(Cl)ccc2OC(=O)c2ccc(OC)cc2)cc1`, the AC50 is 22.4 µM (active).

Regarding `Cc1nc(NC(=O)c2ccco2)sc1-c1csc(Nc2ccc(Cl)cc2Cl)n1`, the AC50 was 5.01 µM (active). For the compound `CCCCOC(=O)NS(=O)(=O)c1sc(CC(C)C)cc1-c1ccc(Cn2c(CC)nc3c(C)cc(C)nc32)cc1`, the AC50 was 3.16 µM (active).

For `O=C(NCCN1CCN(Cc2ccccc2)CC1)C1CC(=O)N(C2CCCC2)C1` (stereo not drawn), the “activity, negative = inhibition” value was -22.2% (inactive). Regarding `C=CCNC(=O)CC(=O)N/N=C/c1cccc(Br)c1`, the “activity, negative = inhibition” value was -26.1% (inactive). With `CN(C)c1ccc(N=Cc2nc(-c3ccccc3)oc2O)cc1`, the AC50 is 14.1 µM (active).

Turning to `CN(Cc1ccco1)c1ncncc1-c1ccccc1Cl`, the AC50 was 0.501 µM (active). As for `Cc1cnc(NC(=O)CSc2ccc(Cl)cc2)s1`, the AC50 was 15.8 µM (active). For `O=C(/C=C/c1ccc2c(c1)OCO2)NCCSCc1cccc(Cl)c1`, the activity, negative = inhibition was 18.2% [at 2.29 µM] (inactive). Turning to `COCCn1c(=S)[nH]c2cc(C(=O)NC(C)C)ccc2c1=O`, the “activity, negative = inhibition” value was 13.9% (inactive). Take `Cc1cccc(CNc2ccnc(-c3cccc(C#N)c3)n2)c1`: the AC50 was 1.26 µM (active). With `CCC(C)(C(=O)NC1CCCC1)N(Cc1ccco1)C(=O)c1ccccn1` (stereo not drawn), the AC50 is 8.91 µM (active).

With `Clc1ccc(CSc2nnc(-c3cccnc3)o2)cc1`, the AC50 is 3.16 µM (active). On the same count and under the same terms, with `COC(=O)C(NNc1ccccc1)(NC(=O)c1ccccc1F)C(F)(F)F` (stereo not drawn) the figure was 1.58 µM (active); with `COc1ccc(NC(=O)CCNS(=O)(=O)c2ccc3c(c2)CCC(=O)N3)cc1`, 15.8 µM (active). Turning to `O=c1c2ccccc2nc2n1CCC2`, the “activity, negative = inhibition” value is -1.04% (inactive). Take `COc1ccccc1C1=NOC(COC(=O)c2ccc3ccccc3n2)C1` (stereo not drawn): the AC50 was 17.8 µM (active).

With `O=C(NCCCc1ccccc1)c1cccs1`, the “activity, negative = inhibition” value is -26.4% (inactive). Take `CC(NC(=O)CCSc1nc(-c2ccc3c(c2)OCO3)cc(C(F)(F)F)n1)c1ccccc1` (stereo not drawn): the AC50 was 0.0398 µM (active). As to `Cc1cnc(CNc2ncncc2-c2ccccc2C)cn1`, the AC50 was 1 µM (active). Still for that read-out and setting: with `O=C1CCCN1c1ccc(S(=O)(=O)Oc2cccc(Cl)c2)cc1[N+](=O)[O-]` the figure was 12.6 µM (active). Take `COc1cccc(OCc2nnc(SCC(=O)NCc3ccco3)n2C)c1`: the activity, negative = inhibition is 12.8% [at 2.29 µM] (inactive). Still for that read-out and setting: with `O=C(Nc1ccccn1)c1ccco1` the figure was 10.3% (inactive); with `COC(=O)/C(=C\C(=O)c1ccccc1)Nc1cccc(C(F)(F)F)c1`, -25.3% (inactive). Turning to `COc1ccccc1-c1cncnc1NCCc1cnc[nH]1`, the AC50 is 0.398 µM (active). Take `CCn1ncc(C(=O)Nc2cc(C)on2)c1C`: the activity, negative = inhibition was 6.4% [at 2.29 µM] (inactive). As to `COc1ccc(NC(=O)CCOc2ccccc2)cc1`, the AC50 was 15.8 µM (active).

Consider `CO/N=C(/C)CCC(=O)OC[C@@H]1O[C@H](C#Cc2ccccc2)C=C[C@@H]1Oc1ccc(C)cc1`, for which the AC50 is 3.98 µM (active). On to `Cc1ccc(Nc2ccc(-n3ccnc3)nn2)cc1C`, for which the AC50 is 0.0794 µM (active).

Take `CCOC(=O)c1cnn(-c2nc(-c3ccc(F)cc3)cs2)c1C(F)(F)F`: the AC50 result is “inactive”.

For `CC(C)NC[C@H](O)COc1cccc2ccccc12`, the AC50 entry was “inactive”. Consider `CN=C1N[C@H](c2ccccc2)N(c2ccccc2)S1`, for which the AC50 was 31.6 µM (active). In the case of `Cc1noc(C)c1-c1nccc(N2CCOCC2)n1`, the “activity, negative = inhibition” value was -9.81% (inactive). Same read-out and setting: the value for `COC(=O)CC1C(=O)NCCN1C(=O)Nc1ccc(Cl)cc1` (stereo not drawn) was -7.49% (inactive); that for `COc1ccc(C2=Nc3cccc4cccc(c34)N2)cc1` was 12.5% (inactive).

As for `COCCn1c(=O)c(-c2cc(F)cc(F)c2)nc2cnc(N3CCOCC3)nc21`, the “activity, negative = inhibition” value was 5.02% (inactive).

With `C/C(CCc1ccc2c(c1)OCO2)=N\N=C1\NC(=O)CC(C(=O)Nc2ccccc2)S1` (stereo not drawn), the concentration at half-maximal activity (AC50) is 2.24 µM (active). For `O=C(CSc1nnc(-c2ccccc2)n1-c1ccccc1)c1cccs1`, the AC50 is 7.08 µM (active).

For `Clc1ccc2c(c1)C(c1cccs1)=NNC(c1cccnc1)=N2`, the AC50 is 10 µM (active). Regarding `COC(=O)C1CCN(CC(=O)Nc2sc3c(c2C#N)CCC3)CC1`, the “activity, negative = inhibition” value is -27.9% (inactive).

`COCCn1c(=O)c(CCc2ccccc2)nc2cncnc21`: the AC50 was 7.94 µM (active). Same read-out and setting: with `COCCn1c(=O)c(CCc2ccccc2)nc2cnc(OC)nc21` the figure was 12.6 µM (active).

With `COc1cccc(-c2nc(NCc3ccccc3OC)c3ccccc3n2)c1`, the AC50 is 3.98 µM (active).

Regarding `CCCCNC(=O)C1CC(=O)N(c2ccc(OC)cc2)C1c1ccc(OC)cc1` (stereo not drawn), the activity, negative = inhibition was 3.58% [at 2.29 µM] (inactive). For the compound `Cc1cn([C@H]2C[C@H](O)[C@@H](COC(N)=O)O2)c(=O)[nH]c1=O`, the activity, negative = inhibition was -22.2% [at 11.4 µM] (inactive). On to `Cc1c(CCO)c(=O)n(C)n1C(=O)c1ccc(F)cc1`, for which the “activity, negative = inhibition” value was -28.6% (inactive).

Regarding `CC(C)c1cc(CN(C)C)c(O)c(C(C)(C)C)c1`, the activity, negative = inhibition is -5.68% [at 11.4 µM] (inactive). As to `Cc1ccc(OCC(=O)NNC(=O)c2cc3ccccc3o2)cc1C`, the “activity, negative = inhibition” value is -22.6% (inactive). On the same count and under the same terms, the value for `O=C(COC(=O)COc1ccccc1)Nc1ccc(OC(F)(F)F)cc1` was -1.1% (inactive).

As for `CCOc1c2ccc(C(=O)NCCc3cccs3)cc2nn1CC`, the activity, negative = inhibition is -0.473% [at 2.29 µM] (inactive). The same measure, in the same setting: with `O=C(N/N=C1\CCCc2ccccc21)c1ccc([N+](=O)[O-])cc1Cl` the figure was -11.3% [at 2.29 µM] (inactive). Consider `O=C(c1cc(-c2ccncc2)nc2ccccc12)N1CCN(c2ccc(N3CCOCC3)nn2)CC1`, for which the AC50 was 1.58 µM (active). Regarding `COC(=O)c1ccc(NC(=S)NC2CCCCC2)cc1`, the “activity, negative = inhibition” value is -15.8% (inactive). Same read-out and setting: the value for `O=C(O)C[C@@H](C(=O)O)C1c2ccccc2-c2ccccc21` was -5.49% [at 11.4 µM] (inactive). As to `N#C/C(=C\c1ccc(O)c(O)c1)C(=O)NCc1ccccc1`, the AC50 was 15.8 µM (active). Take `CN(Cc1ccco1)c1ccnc(-c2ccccc2C(F)(F)F)n1`: the “activity, negative = inhibition” value was -0.303% (inactive). In the case of `CSc1nc(NC2CCCC2)c([N+](=O)[O-])c(NC2CCCC2)n1`, the “activity, negative = inhibition” value is -23.7% (inactive). On the same count and under the same terms, with `C[N+]1(C)C[C@@H](O)C[C@@H]1C(=O)[O-]` the figure was 8.58% [at 25.6 µM] (inactive). Turning to `CCCCC1CC(/C(C)=N/NC(N)=O)OC1=O` (stereo not drawn), the “activity, negative = inhibition” value was 8.73% (inactive). As for `Oc1c(Cl)cc(CN(Cc2cc(Cl)c(O)c(Cl)c2)C2CCCCC2)cc1Cl`, the activity, negative = inhibition was -4.66% [at 11.4 µM] (inactive). Still for that read-out and setting: the value for `Cc1scc(C(=O)NNC(=S)NCC2CCCO2)c1C` (stereo not drawn) was -19.7% (inactive).
